ChEMBL document CHEMBL3988442, “University of Dundee, Small-Polar-MMV Screening Library” (2021)
Screen size: about 48,000 compounds; about 13,000 (27%) showed an effect of 50% or more. This is one part of the list.

Test system: Wolbachia pipientis
Experiment: Anti-Wolbachia Cell-Based Screen
Type: functional
Parameters: scale not given: in the data most compounds retested in dose-response had high values
Conditions: 5 µM

| SMILES | Percent Effect [%] |
| --- | --- |
| CCN1CCC2(CC1)CC(Nc1ncccn1)CO2 (stereo not given) | -3.551 |
| CC(C)(C)n1cc(C2=CCN(CCNC(=O)c3ccccc3)CC2)cn1 | -2.502 |
| Cc1cccc(CN2C[C@@H]3COC[C@]3(COCC(=O)N(C)C)C2)n1.O=C(O)C(F)(F)F.O=C(O)C(F)(F)F | 109.1 |
| CC(=O)C1(c2ccccc2)CCN(C(=O)CC2CNCCO2)CC1 (stereo not given) | 5.115 |
| CCN(CC)C[C@H]1CN2CC[C@H]1C[C@@H]2CNC(=O)c1ccco1 | -16.25 |
| CC(c1ccccc1F)N1CCN(C(=O)Cc2ccncc2)CC1 (stereo not given) | -4.813 |
| O=C(COc1ccc(Cl)cc1Cl)N1CCCSCC1CN1CCOCC1 (stereo not given) | -6.318 |
| COc1ncccc1CN1CCC2(CC1)COCCN2C.O=C(O)C(F)(F)F.O=C(O)C(F)(F)F | -5.344 |
| CN(C)C[C@]12COC[C@H]1CN(Cc1ccc3ccccc3n1)C2.O=C(O)C(F)(F)F.O=C(O)C(F)(F)F.O=C(O)C(F)(F)F | -5.05 |
| COC1CCC[C@@H]2CN(Cc3csc(C)n3)C[C@H]12.O=C(O)C(F)(F)F (stereo not given in full) | -10.37 |
| CCCN1CCN(C(=O)c2cnc(C)nc2)[C@H]2CS(=O)(=O)C[C@H]21 | -7.853 |
| c1ccc(NC[C@@H]2CCC[C@@H]3CN(Cc4csnn4)C[C@@H]32)nc1 | 5.24 |
| O=C(N1CCCO1)[C@]12COC[C@H]1CN(Cc1cccnc1)C2.O=C(O)C(F)(F)F.O=C(O)C(F)(F)F | 2.039 |
| Cn1cc(CN2C[C@H]3CCC[C@@]3(COc3ccccn3)C2)cn1.O=C(O)C(F)(F)F.O=C(O)C(F)(F)F | 101.4 |
| CCS(=O)(=O)N1CCN(C)c2ncccc2C1 | 97.89 |
| CN(C)CCN1CCN(Cc2nccs2)Cc2cccnc21.O=C(O)C(F)(F)F.O=C(O)C(F)(F)F.O=C(O)C(F)(F)F | 88.3 |
| O=C(c1cccnc1)N1C[C@@H]2CC[C@H](C1)N(Cc1ncc[nH]1)C2 | -11.14 |
| CC(C)(C)CC(=O)N1C[C@@H]2C[C@H]1CN2.Cl | -16.89 |
| Cc1nc(CN2CCO[C@@H]3CC(COc4ccccn4)C[C@H]32)cs1.O=C(O)C(F)(F)F.O=C(O)C(F)(F)F (stereo not given in full) | 94.34 |
| COCCN1CC[C@]2(CN(Cc3ccccn3)C[C@H]2C)C1=O.O=C(O)C(F)(F)F.O=C(O)C(F)(F)F | -7.652 |
| COCCN1CCN(Cc2cccnc2)[C@H]2CS(=O)(=O)C[C@H]21 | 6.429 |
| Cc1ccccc1-n1nc(C)c(CN(C)C(C)Cc2ccccn2)c1C.O=C(O)CC(O)(CC(=O)O)C(=O)O (stereo not given) | 108.5 |
| CCCc1nc(N2CCCC3(CCNC3)C2)c2cnn(C)c2n1 (stereo not given) | -0.0368 |
| O=C(O)C(F)(F)F.O=C1[C@H]2CN(Cc3ccc(F)cc3)C[C@H]2CN1c1cncnc1 | -0.4188 |
| CNc1ncc(CN(C)c2ncnc3onc(C)c23)cn1 | 70.58 |
| CN1CCC2(CC1)C(=O)N(C)c1ccc(F)cc12.Cl | -19.58 |
| O=C(O)C(F)(F)F.c1cnc(N2CCOC3(COCCN(Cc4cc[nH]n4)C3)C2)nc1 (stereo not given) | -4.382 |

| SMILES | Percent Effect [%] |
| --- | --- |
| CC(C)N1CCC2(CC1)C(=O)N(c1cccnc1)c1c(F)cccc12.Cl | -0.101 |
| COCCn1cncc1Cn1ncc2ccccc2c1=O | 103.5 |
| CC(C)CNC(=O)N1CCOC2(CCNCC2)C1 | -1.344 |
| CCN1CCNC(=O)C12CCN(C(=O)c1ccccn1)CC2 | 120 |
| Cc1cc(O)nc(C2CCCNC2)n1.Cl (stereo not given) | 166.7 |
| O=C(N1CCCO1)[C@@]12CCO[C@@H]1CCN(Cc1cccnc1)C2.O=C(O)C(F)(F)F.O=C(O)C(F)(F)F | 92.31 |
| CS(=O)(=O)c1ccc(CC(=O)N2CCN3CCNC(=O)C3C2)cc1 (stereo not given) | -12.31 |
| COCCN1CCC2(CCCN(c3ncc(F)cn3)C2)C1 (stereo not given) | 7.957 |
| CNC(=O)c1ccc2c(c1)C1(CCN(CCOC)CC1)C(=O)N2.O=C(O)C(F)(F)F | 94.3 |
| COCCN1CCC2(CC1)C(=O)Nc1ccc(C(=O)NC(C)C)cc12.O=C(O)C(F)(F)F | 101 |
| Cl.NC1(c2nc(C(F)(F)F)cc(=O)[nH]2)CCCC1 | -15.07 |
| COc1cccc2c(=O)n(C3CCCNC3)cnc12 (stereo not given) | -0.6392 |
| CNS(=O)(=O)CC(=O)NC(C)Cc1ccc(Br)cc1 (stereo not given) | -6.603 |
| CO[C@@H]1CC[C@H]2[C@H]1OCCN2CC1CCOCC1.O=C(O)C(F)(F)F | 4.293 |
| COc1cc(C2(C(=O)NCCn3ccnc3)CCCC2)ccc1C | 17.74 |
| CC(=O)N1CCC2(CN(CC3CCCC3)C2)C1.O=C(O)C(F)(F)F | -16.93 |
| O=C(c1ccc(C2CCCN2)s1)N1CCN2CCC1CC2 (stereo not given) | 11.12 |
| Cn1ncc2c(N3CCCN4CCC[C@H]4C3)nc(C(C)(C)C)nc21 | 135.6 |
| CS(=O)(=O)N1CCOCC2(CN(Cc3ccccn3)CCO2)C1.O=C(O)C(F)(F)F.O=C(O)C(F)(F)F (stereo not given) | -5.644 |
| Cc1noc(C)c1CN1C[C@@H]2CC(F)(F)C[C@@H]2C1.O=C(O)C(F)(F)F | 103.5 |
| Cc1cccc(Nc2ccc(C3CCCCN3)cn2)n1 (stereo not given) | 86.37 |
| Cc1noc(C)c1CN1CC[C@@H]2O[C@H](COCC(C)C)CC[C@@H]21.O=C(O)C(F)(F)F | 9.009 |
| COCCN1CCO[C@H]2CN(Cc3cccc(C)n3)C[C@H]21.O=C(O)C(F)(F)F.O=C(O)C(F)(F)F | 106.4 |
| CN1CCN2C(=O)N(C3CCOCC3)C[C@H]2C1 | -7.245 |
| O=C(O)C(F)(F)F.O=C(O)C(F)(F)F.O=S(=O)(c1cccnc1)N1C[C@@H]2COC[C@]2(CN2CCOCC2)C1 | -9.184 |
| COCCN1CCCC12CCN(Cc1cccnc1OC)CC2.O=C(O)C(F)(F)F.O=C(O)C(F)(F)F | -1.646 |
| Clc1ccc(-n2nnnc2C2(NCc3ccco3)CCCCC2)cc1 | 73.59 |

| SMILES | Percent Effect [%] |
| --- | --- |
| CC(C)CNC(=O)N1C[C@@H]2CCCN[C@@H]2C1 | -10.44 |
| COCc1cncc2c1CCN(Cc1cnn(C)c1)C2.O=C(O)C(F)(F)F.O=C(O)C(F)(F)F | 0.729 |
| O=C(NC[C@H]1C[C@@H]2CCN1C[C@@H]2CN1CCOCC1)Nc1ccccc1 | 10.54 |
| Cc1nn(CCNC(C)Cn2cncn2)c(C)c1Cl (stereo not given) | -0.5097 |
| COCCN1CC[C@@H]2CN(Cc3cccnc3OC)C[C@@H]2C1.O=C(O)C(F)(F)F.O=C(O)C(F)(F)F | 130.6 |
| CN1CCCC(c2n[nH]c3ncccc23)C1 (stereo not given) | -5.321 |
| Cc1ncc(CC(=O)N2C[C@@H]3CC[C@H](C2)N(CC2CCC2)C3)c(=O)[nH]1 | 1.908 |
| O=C(O)C(F)(F)F.O=S(=O)(C1CC1)N1CCOC2(CCCN(Cc3ccccn3)C2)C1 (stereo not given) | 85.16 |
| CC(C)C(=O)N1CCCC2(CCCN2Cc2cccnc2)C1 (stereo not given) | -11.99 |
| Cn1cc(CN2C[C@H]3CCC[C@@]3(COc3cccnc3)C2)cn1 | 95.98 |
| Cc1ccc(NC(=O)CNC(C)Cc2ccsc2)cc1F (stereo not given) | 8.644 |
| CO[C@@H]1CN(Cc2scnc2C)[C@@H]2CCCO[C@@H]21.O=C(O)C(F)(F)F.O=C(O)C(F)(F)F | -11.47 |
| Fc1cnccc1CN1CCC2(CCNCC2)C1 | -4.399 |
| CCN1CCOCC2(CCCN(C(=O)c3conc3C)C2)C1.O=C(O)C(F)(F)F (stereo not given) | 89.52 |
| CC(C)NC(=O)N1CCOC2(CCCNC2)C1 (stereo not given) | -11.25 |
| O=C(N[C@@H]1CN(Cc2ccccn2)[C@@H]2COC[C@@H]21)C1CCC1.O=C(O)C(F)(F)F | -10.37 |
| Cc1nn(C)c2ncc(S(=O)(=O)N3CCN4CCCC4C3)cc12 (stereo not given) | -0.5952 |
| CCC/C=C/c1ccc(CN2CCN(C)CC2)cn1 | -3.388 |
| O=C([C@@H]1CC[C@@H]2[C@@H](CCN2Cc2ccncc2)O1)N1CCCCO1 | -7.886 |
| O=C1NCc2ccccc2CC12CCN(Cc1ccncc1Cl)C2 (stereo not given) | 100.7 |
| CC[C@]12CN3C[C@](CC)(CN(C1)C3c1[nH]c(=O)[nH]c(=O)c1C)C2=O (stereo not given in full) | 112.4 |
| OCCN1CCN(Cc2cc3c(cc2Br)OCCO3)CC1 | 1.369 |
| CN(C)c1cc(C2CCCNC2)ccn1.Cl.Cl (stereo not given) | 113.5 |
| CCOC(=O)[C@@H]1[C@@H](c2ccccc2)CN2CCN(S(C)(=O)=O)C[C@H]12 | 100.2 |
| O=C1[C@H]2CN(Cc3ccoc3)C[C@@H]2CCN1Cc1cccnc1 | -2.353 |
| O=C(O)C(F)(F)F.O=C([C@@H]1C[C@@H]2CCN(Cc3ccccn3)C[C@H]2O1)N1CCCO1 | -15.19 |
